Among the data in PubChem BioAssay AID624151 (Broad Institute, 2012) are activation values, retold here.

In all, about 28,000 compounds went through this assay and about 410 (1.5%) were called active. Rule as the data show it: active = activation above about 52%; inconclusive = no clear call, values can overlap the other calls; inactive = below that. Shown is part of a subset that was picked to be rich in actives.

The assay can be described thus: mutant p53 pathway re-activators, primary screen, cell-based, SW480, luciferase, single point, HTS (AID 624151). Conditions: SW480 PUMA-promoter luciferase, p53 mutant reactivation; at 9.98 µM; hits give high values.
Take `Cc1cc2nc(-c3ccc(NC(=O)COc4ccccc4[N+](=O)[O-])cc3)oc2cc1C`: the activation is 68.1% (active). With `C[C@@H]1CN([C@@H](C)CO)S(=O)(=O)c2ccc(/C=C/c3ccccc3)cc2O[C@@H]1CN(C)C(=O)Nc1cc(F)ccc1F`, the activation was -25.7% (inactive). Regarding `COc1ccc(NC(=O)Cn2cnc3sc(C)c(C)c3c2=O)cc1`, the activation was 4.48% (inactive). Regarding `C[C@@H]1CN([C@H](C)CO)S(=O)(=O)c2ccc(C#C[C@@H](C)O)cc2O[C@H]1CN(C)C(=O)CC1CC1`, the activation is 0.298% (inactive). On to `CS(=O)(=O)N(CC(=O)Nc1cc(C(F)(F)F)ccc1Cl)c1ccccc1Br`, for which the activation is -13.9% (inactive). Take `CCCNC(=O)C[C@H]1C[C@@H]2c3cc(NS(=O)(=O)c4cccc(OC)c4)ccc3O[C@@H]2[C@@H](CO)O1`: the activation was 9.83% (inactive). Regarding `Cc1ccc2nc(-c3ccc(Cl)c(NC(=O)COc4ccc(Br)cc4)c3)oc2c1`, the activation is 91.4% (active).

Turning to `Cc1cccc(N(CC(=O)Nc2cccc([N+](=O)[O-])c2)S(C)(=O)=O)c1C`, the activation is -1.11% (inactive). For the compound `O=C(CS(=O)(=O)Cc1ccccc1)Nc1cccnc1`, the activation was -13.2% (inactive). Take `CC(C)(C)c1ccc(OCC(=O)Nc2cccc(NC(=O)c3ccccc3)c2)cc1`: the activation is 39.6% (inactive). Then `O=C(NCc1ccco1)C1CCCN(S(=O)(=O)c2ccccc2)C1` (stereo not drawn), with -15.8% (inactive); and `CC(C)(C)c1ccc(OCC(=O)NCc2ccccn2)c(Br)c1`, with 94.5% (active).

Consider `COc1cccc(C#Cc2cnc3c(c2)C(=O)N([C@@H](C)CO)C[C@H](C)[C@@H](CN(C)C(=O)C2CCC2)O3)c1`, for which the activation was 9.52% (inactive). As to `COCC#Cc1ccc2c(c1)O[C@@H](CN(C)Cc1ccccn1)[C@@H](C)CN([C@@H](C)CO)S2(=O)=O`, the activation is 5.92% (inactive). For the compound `O=C(CSc1nnc(-c2ccccc2)n1-c1ccccc1)c1cccc([N+](=O)[O-])c1`, the activation was -1.58% (inactive). Regarding `Cc1ccc(-c2nnc(SCC(=O)Nc3ccccc3OC(F)F)o2)cc1`, the activation is 102% (active). The value for `CC(=O)c1cccc(NC(=O)C(C)N(c2ccc(C)cc2)S(C)(=O)=O)c1` (stereo not drawn) was 0.89% (inactive); that for `CCc1ccccc1NC(=O)COc1cc(O)c2c(=O)cc(-c3ccccc3)oc2c1` was -9.5% (inactive). `CCCC#Cc1cnc2c(c1)C(=O)N([C@H](C)CO)C[C@@H](C)[C@@H](CN(C)C(=O)Nc1ccccc1OC)O2`: the activation was -6.47% (inactive). `COc1ccc(-c2nnc(SCC(=O)Nc3cccc(SC)c3)n2C)cc1`: the activation was -10.6% (inactive). Then `CC(C)C#Cc1ccc2c(c1)O[C@@H](CN(C)Cc1ccncc1)[C@@H](C)CN([C@@H](C)CO)S2(=O)=O`, with -4.79% (inactive); and `Cc1ccc(C(=O)Oc2ccc(C(=O)CSc3nc4ccccc4o3)cc2)cc1`, with 45.6% (inactive); and `C[C@H](O)C#Cc1cnc2c(c1)C(=O)N([C@@H](C)CO)C[C@H](C)[C@H](CN(C)C(=O)c1ccccc1)O2`, with 10.7% (inactive).

As to `COC(=O)c1cc(OC)c(OC)cc1NC(=O)COc1ccc(Cl)cc1`, the activation was -22.9% (inactive). `Cc1cc([N+](=O)[O-])nn1CC(=O)NC(C)C`: the activation was -1.03% (inactive). The value for `CC(C)Cc1nc(SCC(=O)Nc2ccc3ccccc3c2)n[nH]1` was 9.32% (inactive); that for `COc1ccc(C(=O)Nc2cc(C)ccc2NC(=O)COc2ccccc2)cc1` was 28% (inactive). Regarding `CC(=O)Nc1ccc(NC(=O)CSc2nnc3c4cc(Br)ccc4n(C)c3n2)cc1`, the activation is -24.7% (inactive). Take `CCOc1ccc(Cl)cc1S(=O)(=O)NC1CC(C)(C)NC(C)(C)C1`: the activation is 2.34% (inactive). Regarding `Cc1cc(=O)[nH]c(SCCCOc2ccccc2-c2ccccc2)n1`, the activation was -15.4% (inactive). As to `COc1ccc(C#Cc2cnc3c(c2)C(=O)N([C@H](C)CO)C[C@H](C)[C@@H](CN(C)C)O3)cc1`, the activation is 0.282% (inactive).

Take `CCn1c(SCC(=O)Nc2cc(Cl)c(Cl)cc2Cl)nnc1-c1ccccc1Cl`: the activation is -3.77% (inactive). `COc1ccc(NC(=O)N(C)C[C@H]2Oc3cc(-c4ccncc4)ccc3S(=O)(=O)N([C@H](C)CO)C[C@H]2C)cc1`: the activation was -12.4% (inactive). On to `COc1ccc(C(=O)CCC(=O)Nc2ccc(Br)cc2)cc1`, for which the activation is -1.31% (inactive). With `Cc1cc2oc(C(=O)Nc3sc4c(c3C(=O)NCc3ccco3)CCC4)c(C)c2cc1C`, the activation was -5.36% (inactive). Turning to `COC(=O)COc1cccc(NC(=O)c2cc(OC)c(OC)c(OC)c2)c1`, the activation is 9.43% (inactive). `CC(=O)Nc1ccc(NC(=O)COc2ccccc2C(=O)Nc2cccc(Cl)c2Cl)cc1`: the activation was -38.7% (inactive).

As for `Cc1ccnc(NCc2ccc(N(C)C)cc2)c1`, the activation was 45.6% (inactive). As for `CCCC#Cc1cnc2c(c1)C(=O)N([C@H](C)CO)C[C@H](C)[C@H](CN(C)S(=O)(=O)c1cn(C)cn1)O2`, the activation is 5.56% (inactive). Take `O=C(NCc1ccccn1)C(=O)Nc1cccc(Cl)c1Cl`: the activation was 63.9% (active). Turning to `COc1cc(NC(=O)COc2ccc(Cl)cc2C)c(OC)cc1Cl`, the activation is 105% (active). Regarding `COc1ccc(S(=O)(=O)N(C)C[C@H]2OCCCC[C@@H](C)Oc3ccc(NC(=O)NC(C)C)cc3C(=O)N([C@H](C)CO)C[C@H]2C)cc1`, the activation is -3.86% (inactive). `Cc1ccc(C(C)C)cc1OCC(O)Cn1cnc2ccccc21` (stereo not drawn): the activation is -15.4% (inactive).

With `Cc1cc(=O)oc2cc(OC(C)C(=O)Nc3ccc(Cl)c(C(F)(F)F)c3)ccc12` (stereo not drawn), the activation is 0.711% (inactive). As to `Cc1ccc(-c2nc3cc(NC(=O)COc4ccc([N+](=O)[O-])cc4)ccc3o2)cc1C`, the activation is 21.6% (inactive).

As to `CS(=O)(=O)N(CC(=O)Nc1ccccc1C(=O)N1CCOCC1)c1ccc(I)cc1`, the activation was 9.09% (inactive). For the compound `COCC#Cc1cnc2c(c1)C(=O)N([C@H](C)CO)C[C@H](C)[C@@H](CN(C)C(=O)Nc1cc(F)ccc1F)O2`, the activation is 13.3% (inactive).

With `COc1ccc(OC)c2c1CC(C)(C)N=C2SC`, the activation was -18.5% (inactive). With `C[C@@H]1CN([C@@H](C)CO)S(=O)(=O)c2ccc(C#CC3(O)CCCC3)cc2O[C@H]1CN(C)C(=O)c1ccncc1`, the activation is 7.47% (inactive). Then `Cc1ccc(NC(=O)CCCN2C(=O)c3ccccc3C2=O)cc1`, with 11.8% (inactive); and `COc1ccc(NC(=O)Nc2ccc3c(c2)[C@@H]2C[C@H](CC(=O)N[C@@H](C)c4ccccc4)O[C@@H](CO)[C@@H]2O3)cc1`, with -6.79% (inactive); and `O=C(CSc1nnc(-c2ccncc2)n1-c1ccc(Cl)cc1)Nc1ccc(C(=O)O)cc1`, with 7.38% (inactive). Turning to `COc1ccccc1-c1nnc(SCC(=O)Nc2ccccc2)o1`, the activation is 28.3% (inactive). The value for `COCC#Cc1cnc2c(c1)C(=O)N([C@H](C)CO)C[C@H](C)[C@H](CN(C)C(=O)CCN1CCCCC1)O2` was 6.72% (inactive); that for `CCOc1ccc2c(=O)c(Oc3ccccc3Br)coc2c1` was 53.9% (active). For the compound `CC(Sc1ncn(-c2ccccc2)n1)C(=O)Nc1ccc(Cl)cc1` (stereo not drawn), the activation was 7.31% (inactive).

Turning to `C[C@H]1CN([C@@H](C)CO)C(=O)c2cc(C3=CCCC3)cnc2O[C@H]1CN(C)Cc1ccccc1C(=O)O`, the activation was 16.5% (inactive). Consider `CCCNC(=O)N(C)C[C@H]1Oc2ncc(-c3ccccc3F)cc2C(=O)N([C@@H](C)CO)C[C@H]1C`, for which the activation was 1.17% (inactive). As to `CCOc1ccc(NC(=O)Cn2c(=O)n(-c3ccc(Cl)cc3)c(=O)c3c4c(sc32)CCC4)cc1`, the activation was -5.81% (inactive).

With `O=C(CN(C1CCCCC1)S(=O)(=O)c1ccc(Cl)cc1)Nc1ccccc1C(F)(F)F`, the activation was 3.31% (inactive).

In the case of `CC(=O)Oc1ccc(C(=O)N(C(=O)c2ccc(OC(C)=O)cc2)c2cc(C)ccn2)cc1`, the activation is 6.89% (inactive). Then `COc1cccc(C#Cc2cnc3c(c2)C(=O)N([C@@H](C)CO)C[C@H](C)[C@H](CN(C)CC2CC2)O3)c1`, with 4.89% (inactive); and `COc1ccc(S(=O)(=O)N(C)CC(=O)Nc2ccc3c(c2)OCCO3)cc1OC`, with -12.9% (inactive).
